Mtb bLac sens: beta-lactam sensitization of Mtb H37Rv, H37Rv | hit rate 0.27% among 330,000 | inhibition, % at 25 µM | M. tuberculosis H37Rv growth with meropenem, percent inhibition; call rule not given here;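 further: growth measured after seven days incubation then overnight dye step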
Mtb FBA inh: Mtb FBA enzyme inhibitors, primary screen, biochemical, fluorescence, strain H37Rv; hit rate 2.3% among 360,000; inhibition, % at 1 µM; Fructose-bisphosphate aldolase (Mycobacterium tuberculosis (strain ATCC 25618 / H37Rv)), …; purified M. tuberculosis FBA, fluorescence read-out
RecA splice inh: Mtb RecA intein splicing inhibitors, primary screen, biochemical, fluorescence, HTS. cell-free RecA intein splicing. hit rate 0.75% among 290,000. AID 2221, 2009. inhibition, % (concentration not given with the values). Protein RecA (Mycobacterium tuberculosis (strain ATCC 25618 / H37Rv)), P9WHJ3; in the data active means inhibition above about 30%
Rv3671c protease: Rv3671c serine protease inhibitors, primary screen, biochemical, fluorescence polarization, M. tuberculosis H37Rv | inhibition, % at 5.96 µM | P9WHR9 | hit rate 0.048% among 320,000 | AID 2606, 2010; in the data active means inhibition above about 38%;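 further: extracellular domain of Rv3671c used as enzyme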
Target sequence (P9WHR9 whole entry, looked up, the tested form may be a part): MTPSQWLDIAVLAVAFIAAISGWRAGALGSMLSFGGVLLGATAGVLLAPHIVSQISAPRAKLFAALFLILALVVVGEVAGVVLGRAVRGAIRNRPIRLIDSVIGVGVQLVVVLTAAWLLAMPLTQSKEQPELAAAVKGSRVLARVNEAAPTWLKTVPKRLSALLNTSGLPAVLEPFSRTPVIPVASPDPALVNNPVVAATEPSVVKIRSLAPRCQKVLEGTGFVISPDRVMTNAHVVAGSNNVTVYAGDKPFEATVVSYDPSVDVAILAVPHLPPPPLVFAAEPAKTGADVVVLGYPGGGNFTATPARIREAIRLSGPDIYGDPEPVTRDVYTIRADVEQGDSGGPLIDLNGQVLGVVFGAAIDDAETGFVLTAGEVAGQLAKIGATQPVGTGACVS
Mtb UGM inh: M. tuberculosis UGM enzyme inhibitors, primary screen, biochemical, fluorescence polarization, single point; UDP-galactopyranose mutase (Mycobacterium tuberculosis (strain ATCC 25618 / H37Rv)), …; purified UGM, fluorescence polarization probe displacement; inhibition, % at 10 µM; hit rate 0.06% among 320,000; AID 504406, 2011; in the data active means inhibition above about 10%, passing the limit was not always enough
GDH-TPI counter-1: GDH-TPI coupling enzyme inhibitors, primary screen, artefact control for M. tuberculosis FBA inhibitor project, biochemical, absorbance, full deck; GDH-TPI coupled enzyme counterscreen, NADH absorbance; inhibition, % at 4.8 µM; hit rate 1.2% among 360,000; AID 588335, 2011; in the data active means inhibition above about 30%
Mtb FBA confirm: M. tuberculosis aldolase blockers, biochemical, fluorescence, strain H37Rv, confirmation. hit rate 78% among 5,600. inhibition, % at 1 µM. shares compounds with Mtb FBA inh. purified M. tuberculosis FBA, fluorescence read-out
GDH-TPI counter-2: GDH-TPI coupling enzyme inhibitors, artefact control for M. tuberculosis FBA inhibitor project, biochemical, fluorescence, high throughput. inhibition, % at 1 µM. GDH-TPI coupled enzyme counterscreen. shares compounds with Mtb FBA inh. hit rate 81% among 5,600. AID 652141, 2013; in the data active means inhibition above about 10%
A number is an active result; . = inactive; / = no result shown; + = active, no number. Shown are actives, neighbours in structure and some others; about 4% of the full set was active somewhere. Unless noted, no stated cut-off is given here; in the data, active means inhibition above about 27%; inactive means the rest.

SMILES | Mtb bLac sens | Mtb FBA inh | RecA splice inh | Rv3671c protease | Mtb UGM inh | GDH-TPI counter-1 | Mtb FBA confirm | GDH-TPI counter-2
COCCNc1nc(-c2ccc(Cl)cc2C)c2sccc2n1 | / | 69.1 | / | / | / | . | . | .
O=C(Nc1nc2ccccc2[nH]1)c1ccccc1O | . | 47 | . | . | . | . | + | +
COc1ccc2oc(=O)c(C(=O)NCc3ccc(F)cc3)cc2c1 | . | 54 | . | . | . | . | 90 | 70
CC(NC(=O)C1=CC=CN2CCS(=O)(=O)N=C12)c1ccc(Cl)cc1Cl (stereo not given) | . | 29 | / | . | / | . | 126 | 95
CC(=O)Nc1ccc(S(=O)(=O)c2c(N)n(CCN3CCOCC3)c3nc4ccccc4nc23)cc1 | . | 59.9 | . | . | . | . | 169.9 | 129.5
CSc1cccc(NC(=O)CSc2ncccc2C(=O)Oc2cccc([N+](=O)[O-])c2)c1 | . | . | . | . | . | . | / | /
COc1cc(-c2nc3cccc(C)n3c2NCC2CCCO2)ccc1O (stereo not given) | . | 29 | . | . | . | . | + | +
COCCN(C(=O)COC(=O)c1ccco1)c1c(N)n(Cc2ccccc2)c(=O)[nH]c1=O | . | . | . | . | . | . | / | /
COc1ccc(Cl)cc1CN1C(=O)C(Cc2ccccc2)ON=C1C (stereo not given) | / | . | / | / | / | . | / | /
Cc1ccc(-n2c(-c3ccco3)nc3nc4ccccc4nc32)cc1F | . | 33 | . | . | . | . | 77 | 62
Cc1ccc(NC(=O)CN(C)C(=O)Cn2c(=O)oc3ccccc32)cc1 | . | . | / | . | . | . | / | /
CCC(=O)Nc1ccc(C(=O)CSc2nnc(-c3ccc(O)cc3)n2CC2CCCO2)cc1 (stereo not given) | . | . | . | . | . | . | / | /
O=C(O)Cc1c[nH]c2ccccc12 | . | . | . | . | . | . | / | /
O=C(COC(=O)CSc1ccc(Cl)cc1)Nc1ccc2[nH]c(=O)[nH]c2c1 | . | . | / | . | . | . | / | /
O=C(O)C1c2ccccc2Cc2ccccc21 | / | . | / | / | / | . | / | /
Cc1ccc(NC(=O)CCCCCN2C(=O)[C@@H]3Cc4ccccc4CN3C2=O)cc1 | . | 53 | . | . | . | . | . | .
CCCn1nc2cc(C(=O)NCc3ccccc3OC)ccc2c1OCC | . | 42 | . | . | . | . | . | .
C/C(=C\COc1ccc2ccc(=O)oc2c1)CC[C@@H](O)C(C)(C)O | . | 83 | / | . | . | . | . | .
COc1ccc2oc(C(=O)NN3C(C)CCCC3C)c(C)c2c1 (stereo not given) | . | . | . | . | . | . | / | /
COc1ccc(-c2oc3ccccc3c2C(=O)Oc2ccccc2)cc1 | . | 91 | . | . | . | . | 29 | 27
O=C(NN1C(=O)NC2(CCCCC2)C1=O)c1ccc(-c2ccc(Cl)cc2)o1 | . | 35 | / | . | . | . | 157 | 124
Nc1cc(-c2ccccc2)n2c(n1)nc1ccccc12 | . | . | . | . | . | . | / | /
Cn1c(SCC(=O)Nc2cccnc2Cl)nnc1-c1ccco1 | . | . | / | . | . | . | / | /
CCOC(=O)NN1C(=O)c2ccccc2NC1c1ccc(OC)cc1 (stereo not given) | . | 40 | . | . | . | . | 140 | 119
O=C1/C(=N\S(=O)(=O)c2cccs2)C([n+]2ccc(CCCc3ccccc3)cc2)=C([O-])c2ccccc21 | . | . | . | . | . | . | / | /
SMILES | Mtb bLac sens | Mtb FBA inh | RecA splice inh | Rv3671c protease | Mtb UGM inh | GDH-TPI counter-1 | Mtb FBA confirm | GDH-TPI counter-2
CCCCCCSc1cccc(-c2nc3ccc(Cl)cn3c2NCc2ccccc2)c1 | . | . | . | . | . | . | / | /
C=CC[C@@H](CC(=O)N[C@H](CO)Cc1ccccc1)C(=O)NC[C@H](OC(=O)[C@@H](CC=C)Cc1ccc(F)cc1)c1ccccc1 | . | . | / | . | . | . | / | /
O=C1CN(C(=O)CSc2nnnn2C2CC2)c2ccccc2N1 | . | . | / | . | . | . | / | /
C#CCOCCOCCOCCNc1nc(N2CCN(C(=O)[C@H](CCC(=O)O)n3cc([C@@H](N)[C@H](C)CC)nn3)CC2)nc(N2CCN(C(=O)[C@H](CCCCN)n3cc([C@@H](N)CC(N)=O)nn3)CC2)n1 | . | . | / | . | . | . | / | /
NC(=O)c1oc2ccc(Cl)cc2c1N | . | 87 | . | . | . | . | 100 | 69
COc1ccc(C(C(=O)NC2CCCCC2)N(CC2CCCO2)C(=O)C2COc3ccccc3O2)cc1OC (stereo not given) | . | . | . | . | . | . | / | /
C[C@H](CO)N1C[C@H](C)[C@@H](CN(C)Cc2ccc(C(=O)O)cc2)Oc2c(NS(=O)(=O)c3cn(C)cn3)cccc2C1=O | . | . | / | . | . | . | / | /
COC(=O)c1ccccc1S(=O)(=O)N1CCC(C(=O)OC(C)C(=O)N(C)Cc2ccccc2)CC1 (stereo not given) | / | . | / | / | / | . | / | /
COc1ccc(Cc2c(C3CCCCC3)nc3ccc(Br)cn23)c(C)c1 | / | . | / | / | / | / | / | /
O=C(Nc1nnc([C@H]2C[C@H](O)[C@@H](CO)O2)s1)c1ccccc1F | / | . | / | / | / | . | / | /
COc1ccc2oc(=O)c(/C(N)=N/NC(=O)c3ccncc3)cc2c1 | . | . | . | . | . | . | / | /
CCc1c(C)c2ccc(OC(C)C(=O)NC(Cc3c[nH]c4ccc(O)cc34)C(=O)O)c(C)c2oc1=O (stereo not given) | . | 43 | . | . | . | . | / | +
CCC(=O)Nc1c(C#N)c2nc3ccccc3nc2n1-c1ccc(C)cc1 | / | 38 | / | / | / | . | 80 | 84
N#CCC(=O)N/N=C\c1cccc(OC/C=C/c2ccccc2)c1 | . | . | . | . | . | . | / | /
O=C(Nc1ccc2c(c1)OCCO2)C(CCc1ccccc1)N1CCC(Cc2ccccc2)CC1 (stereo not given) | / | . | / | / | / | / | / | /
CNC(=O)c1cc2cc(OC)ccc2n1CCN(C)C | . | 29 | . | . | . | . | 110 | 74
CC(C)n1c(CNC(=O)c2ccccc2F)nnc1SCC(=O)c1ccc(F)cc1 | / | . | / | / | / | . | / | /
CCN(C(=O)COC(=O)c1ccc(Cl)cc1N)C1CCCCC1 | . | 31 | . | . | . | . | 93 | 87
O=C(Nc1cccc(-n2cccn2)c1)C1CCCN(Cc2ccccc2F)C1 (stereo not given) | . | . | . | . | . | . | / | /
CCCCc1cc(=O)oc2cc(OCC(=O)Nc3ccccn3)ccc12 | . | 46 | . | . | . | . | 68 | 58
C[C@H](CO)N1C[C@H](C)[C@@H](CN(C)S(C)(=O)=O)Oc2ccc(NC(=O)CCC(F)(F)F)cc2C1=O | . | . | / | . | . | . | / | /
Cc1nn2c3ccccc3n(CCN3CCCCC3)c2nc1=O | . | 32 | . | . | . | . | 154 | 102
O=C(Nc1ccncc1)c1cc(S(=O)(=O)N2CCOCC2)ccc1Cl | . | 97 | . | . | . | . | + | +

Bioassay records deposited in PubChem by several laboratories.
